T cruzi growth-1: blocks T. cruzi growth in NIH3T3 culture; T. cruzi beta-gal in NIH3T3, GalScreen luminescence, 90 h; actives 5.9% (n = 77,000); inhibition, % at 8.34 µM;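 active means mean inhibition above about 93%, with at least 55% of replicates each passing it, limit read from the data, passing the limit was not always enough; inconclusive means only one of those two conditions holds; inactive means neither condition holds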
C diff HTS: C. difficile growth inhibition | Clostridium difficile clinical isolate growth, OD600, 24 h; hits give low values | growth activity, negative = inhibition, % at 16 µg/mL (by protocol) | actives 0.25% (n = 86,000) | AID 1259249;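 active means mean growth activity at or below -80% and every replicate also at or below -80%; inconclusive means mean at or below -80% but some replicate above -80%; inactive means mean growth activity above -80%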;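 further: 0% = DMSO wells and -100% = levofloxacin 16 µg/mL wells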
Pf Dd2 growth: P. falciparum Dd2 growth inhibition. SYBR Green, 72 h; hits give low values. activity change, % at 10 µM. actives 2.3% (n = 94,000); in the data active means activity change below about -80%; inconclusive means no clear call, values can overlap the other calls
T cruzi growth-2: inhibitors of T. cruzi proliferation; inhibition, % at 8.35 µM; T. cruzi beta-gal in NIH3T3, GalScreen luminescence, 90 h; shares compounds with T cruzi growth-1; actives 72% (n = 5,600);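 active means mean replicate inhibition above about 95% and at least 55% of replicates individually reaching it, limit read from the data; inconclusive means only one of the two criteria is met; inactive means neither criterion is met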
T cruzi growth-3: blocks T. cruzi growth in NIH3T3 host cells. inhibition, % at 2.09 µM. shares compounds with T cruzi growth-1. T. cruzi beta-gal in NIH3T3, GalScreen luminescence, 90 h. actives 21% (n = 5,600);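 active means mean inhibition above about 95%, with at least 55% of replicates also reaching it, limit read from the data; inconclusive means meets just one of the two conditions; inactive means meets neither condition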;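 further: plate controls were neutral control median for no effect and positive control median for full effect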
3T3 cytotox: cytotoxicity in mouse NIH/3T3 fibroblasts | shares compounds with T cruzi growth-1 | NIH/3T3 viability, CellTiter-Glo ATP luminescence, 90 h | cytotoxicity (signal decrease), % at 8.35 µM | actives 14% (n = 5,600) | AID 651742;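 active means mean signal decrease across replicates above about 35% based on untreated-well scatter, with enough replicates individually passing, limit read from the data; inconclusive means no rule stated though some were filed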;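 further: 0% = median of neutral control wells and 100% = median of positive control wells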
3T3 cytotox 2: cytotoxicity in mouse NIH/3T3 fibroblasts; shares compounds with T cruzi growth-1; NIH/3T3 viability, CellTiter-Glo ATP luminescence, 90 h; inhibition, % at 24.9 µM; actives 56% (n = 5,600);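 active means mean loss of cell viability signal at or above a set limit, and enough replicates individually reaching it; inconclusive means meets only the mean limit or only the replicate share; inactive means meets neither condition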;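 further: 0% = median of neutral control wells and 100% = median of positive control wells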
Active calls of the source: *; ? = inconclusive; / = no result shown. Sampled rows, rich in hits. Any-hit rate of the full collection: about 6.8%.

SMILES	T cruzi growth-1	C diff HTS	Pf Dd2 growth	T cruzi growth-2	T cruzi growth-3	3T3 cytotox	3T3 cytotox 2
C[C@@H]1CCCCO[C@H](CN(C)Cc2ccncc2)[C@H](C)CN([C@@H](C)CO)C(=O)c2cc(NS(=O)(=O)c3ccc(F)cc3)ccc2O1	/	-4	-45	/	/	/	/
O=C(c1cccc(F)c1)N1CCCCN2[C@H](CO)[C@H](c3ccc(C#CC4(O)CCCC4)cc3)[C@@H]2C1	?	-3	3	109*	76	25	11
CCNC(=O)[C@H]1[C@H](CO)[C@H]2Cn3c(ccc(/C=C/c4ccccc4)c3=O)[C@@H]1N2C(=O)C1CCCC1	/	0	15	/	/	/	/
C[C@@H]1CCCCO[C@@H](CN(C)C(=O)Nc2ccc(C(F)(F)F)cc2)[C@H](C)CN([C@H](C)CO)C(=O)c2cc(NC(=O)NC3CCCCC3)ccc2O1	117*	3	-74	104*	109*	-17	-17
CN1C(=O)c2cc(NS(=O)(=O)c3ccc(Cl)cc3)ccc2OC[C@H]2O[C@@H](CC(=O)N3CCc4ccccc4C3)CC[C@@H]21	113*	15	-27	104*	28	21	71*
CO[C@@H]1CN(C)C(=O)c2cc(NS(=O)(=O)c3cccc(F)c3)ccc2OC[C@H](C)N(Cc2cc(F)ccc2F)C[C@H]1C	86	11	-32	/	/	/	/
C[C@@H]1CN([C@H](C)CO)C(=O)Cc2cc(NS(=O)(=O)c3cccs3)ccc2O[C@@H]1CN(C)C	21	-3	2	/	/	/	/
C/C=C/c1ccc2c(c1)O[C@H](CN(C)C(=O)c1ccccc1)[C@@H](C)CN([C@H](C)CO)S2(=O)=O	/	2	-23	/	/	/	/
COc1ccccc1CNC(=O)C[C@H]1C[C@H]2c3cc(NC(=O)CC4CC4)ccc3O[C@H]2[C@H](CO)O1	-16	6	-18	/	/	/	/
COc1cccc(C#Cc2ccc([C@H]3[C@H](C#N)N(C(=O)C4CCC4)[C@H]3CO)cc2)c1	97*	0	-25	96*	56	34	63*
O=C(C[C@@H]1CC[C@@H]2[C@H](COC[C@@H](O)CN2C(=O)Nc2cccc(Cl)c2)O1)N1CCCCC1	109*	29	0	39	21	-1	-21
O=C(Cc1ccccc1)N1CC[C@H]2[C@H](CO)Nc3ccc(C#Cc4ccccc4)cc3[C@H]21	119*	-2	-30	105*	57	14	75*
O=C(Cc1ccncc1)NCC[C@H]1CC[C@H](NC(=O)Nc2ccc(F)cc2)[C@H](CO)O1	-19	-2	14	/	/	/	/
C[C@@H]1CN([C@@H](C)CO)C(=O)c2cc(NC(=O)Nc3ccc4c(c3)OCO4)ccc2O[C@@H](C)CCCCO[C@@H]1CN(C)S(=O)(=O)c1ccc(F)cc1	44	1	-74	/	/	/	/
CC(C)NC(=O)Nc1cccc2c1O[C@@H](CN(C)Cc1ccc(-c3ccccc3)cc1)[C@@H](C)CN([C@H](C)CO)C2=O	25	-1	-40	/	/	/	/
C[C@@H]1CN([C@@H](C)CO)C(=O)c2cc(NS(=O)(=O)c3cn(C)cn3)ccc2O[C@@H]1CN(C)Cc1ccc(-c2ccccc2)cc1	54	-10	2	/	/	/	/
C[C@@H]1CN([C@@H](C)CO)S(=O)(=O)c2ccc(C#CC(C)(C)O)cc2O[C@H]1CN(C)C(=O)C1CCC1	/	-5	1	/	/	/	/
COc1ccc(NC(=O)N(C)C[C@H]2Oc3cc(-c4ccc(C)cc4)ccc3S(=O)(=O)N([C@@H](C)CO)C[C@@H]2C)cc1	126*	-2	-74	107*	60	-9	37*
C[C@@H]1CCCCO[C@@H](CN(C)Cc2ccc(Cl)c(Cl)c2)[C@@H](C)CN([C@@H](C)CO)C(=O)c2cc(NC(=O)Cc3ccccc3)ccc2O1	98*	4	-52	106*	76	-7	-14
C[C@@H]1CCCCO[C@@H](CN(C)S(=O)(=O)c2ccccc2)[C@H](C)CN([C@@H](C)CO)C(=O)c2cc(NC(=O)Nc3ccc4c(c3)OCO4)ccc2O1	51	3	-29	/	/	/	/

Compound activity deposited in PubChem by Broad Institute.
